Measurements from PubChem BioAssay (NCATS).
Inconclusive results are not listed. Activity calls are given as the source filed them. Calls come from the whole dose curve; as a rule, active = well fitted curve in the direction sought with a large enough effect; inconclusive = small, poorly fitted or top-dose-only effect, or another doubt; inactive = no such curve, though single readings can be large; an effect the other way counts as inactive or inconclusive.

Assays:
[1] = Cell Viability - LYMP1-003 - Assay at 40 hr (AID 964); note: series mostly up to about 92 µM; nearly all actives have a fitted effect of over 60% in size
Method in brief: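 Acute toxicity is scored as a concentration-dependent loss of intracellular ATP in LYMP1-003 cells (2500/well, complete medium) after 40 hr at 37 C, measured by CellTiter-Glo luminescence; AC50 values derive from standard Hill modelling.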

[2] = Cell Viability - LYMP2-004 (AID 966); note: nearly all actives have a fitted effect of over 65% in size
Method in brief: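 Viable-cell number estimated from ATP luminescence (CellTiter-Glo) in 2500 human lymphoblastoid cells/well after 24 hr at 37 C with compound. AC50 fitted to the standard Hill equation.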

[3] = Cell Viability - LYMP2-005 (AID 967); note: series mostly up to about 92 µM
Method in brief: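 qHTS viability screen in LYMP2-005 cells: 24 h at 37 C with compound, ATP luminescence via CellTiter-Glo, AC50 from Hill curves.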

[4] = Cell Viability - LYMP2-009 (AID 968); note: series mostly up to about 92 µM; nearly all actives have a fitted effect of over 55% in size
[5] = Cell Viability - LYMP2-011 (AID 969);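 note: cells exposed to compound for 24 hours; nearly all actives have a fitted effect of over 60% in size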
Method in brief: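 Cells seeded at 2500 per well rest 5 hr before compound addition, then incubate 24 hr at 37 C. CellTiter-Glo reagent is added for 30 min at room temperature before luminescence detection.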

[6] = Cell Viability - LYMP2-013 (AID 970); note: series mostly up to about 92 µM; nearly all actives have a fitted effect of over 55% in size
Method in brief: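 In complete culture medium, human lymphoblastoid cells were dosed for 24 hr at 37 C, with tetraoctylammonium bromide (6.4pM to 92 uM) as positive control. Viability reflects luciferase-based ATP signal; AC50 derived from concentration-response curves.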

[7] = Cell Viability - LYMP2-015 (AID 971); note: nearly all actives have a fitted effect of over 55% in size
Method in brief: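 AC50 values reflect Hill-model fits of ATP-based luminescence (CellTiter-Glo) from a human lymphoblastoid line, 2500 cells/well, treated 24 hr at 37 C.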

[8] = Cell Viability - LYMP2-017 (AID 972);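 note: series mostly up to about 92 µM; cells exposed to compound for 24 hours at 37 °C; nearly all actives have a fitted effect of over 55% in size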
Method in brief: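 In this qHTS format, lymphoblastoid cells in complete medium receive test compound for a day at 37 C before ATP content is quantified by luciferase luminescence. Reported AC50 figures come from standard Hill-equation curve fitting.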

[9] = Cell Viability - LYMP2-019 (AID 973); note: nearly all actives have a fitted effect of over 55% in size
Method in brief: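 AC50 values come from Hill-equation modelling of qHTS concentration-response curves, where viability is measured as luciferase-based ATP luminescence in the lymphoblastoid line after 24 hr compound exposure in complete culture medium.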

[10] = Cell Viability - LYMP2-021 (AID 974)
Method in brief: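 In qHTS format, compounds are tested against 2500 lymphoblastoid cells per well for 24 h; viable cell number is inferred from ATP-driven luciferase light, and Hill-equation fitting yields AC50 values.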

[11] = Cell Viability - LYMP2-023 (AID 975)
Method in brief: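 In this qHTS, ATP-based luciferase luminescence (CellTiter-Glo) is quantified in human lymphoblastoid cells after 24 hr compound treatment at 37 C; tetraoctylammonium bromide serves as positive control. Concentration-response curves are Hill-fitted to give AC50.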

[12] = Cell Viability - LYMP2-025 (AID 976); note: series mostly up to about 92 µM
Method in brief: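 Luminescent ATP readout after 24 hr treatment of a human lymphoblastoid line (LYMP2-025, 2500 cells/well, 37 C). Reagent developed 30 min at room temperature; AC50 fitted with the Hill equation.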

[13] = Cell Viability - LYMP2-002 (AID 977);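 note: series mostly up to about 92 µM; compound exposure lasted 24 h at 37 °C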
Method in brief: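 Human lymphoblastoid cells, 2500/well, complete medium; 5 h 37 C settle; compound 24 h 37 C; CellTiter-Glo, 30 min RT; luminescence. Decrease in ATP = cytotoxicity; AC50 via Hill equation.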

[14] = Cell Viability - LYMP2-006 (AID 978);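 note: series mostly up to about 92 µM; cells exposed to compound for 24 hours; nearly all actives have a fitted effect of over 60% in size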
Method in brief: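 Concentration-dependent loss of intracellular ATP in a human lymphoblastoid line after 24 hr treatment at 37 C was measured by CellTiter-Glo luminescence, with AC50 values obtained from standard Hill-equation modelling.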

[15] = Cell Viability - LYMP2-007 (AID 979);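 note: cells exposed to compound for 24 h before reading; nearly all actives have a fitted effect of over 60% in size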
Method in brief: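 Measured via luciferase-based ATP quantitation: lymphoblastoid cells, 24 hr compound exposure at 37 C, AC50 from Hill fits.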

[16] = Cell Viability - LYMP2-008 (AID 980); note: nearly all actives have a fitted effect of over 60% in size
Method in brief: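 Measured: ATP-dependent luminescence, proportional to viable cell number, in human lymphoblastoid cells treated 24 hr with compound in complete culture medium. Values are AC50s from Hill-equation modelling of qHTS titrations.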

[17] = Cell Viability - LYMP2-010 (AID 981)
Method in brief: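 This 24 hr viability screen uses LYMP2-010 lymphoblastoid cells, quantifies ATP via luciferase luminescence, and derives AC50 from Hill fits of qHTS concentration-response data.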

[18] = Cell Viability - LYMP2-012 (AID 982)
[19] = Cell Viability - LYMP2-014 (AID 983); note: series mostly up to about 92 µM; nearly all actives have a fitted effect of over 50% in size
Method in brief: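 Quantitative HTS in lymphoblastoid cells: 24 hr compound exposure, then CellTiter-Glo ATP luminescence. Positive control was tetraoctylammonium bromide, 6.4pM to 92 uM.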

[20] = Cell Viability - LYMP2-016 (AID 984)
Method in brief: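 Acute toxicity in a Coriell human lymphoblastoid line is scored as loss of intracellular ATP over 24 h of treatment in complete medium. CellTiter-Glo signal is fitted across concentrations with the Hill equation to give AC50.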

Measured: outcome

CC1=CC(=O)CC(C)(C)C1(O)/C=C/C(C)=C\C(=O)O (stereo not given)
inactive: all assays above

Cc1occc(=O)c1O
inactive: all assays above
